MazF activator = increases E. coli MazEF RNase cleavage of RNA; P0AE70; FAM/BHQ RNA-DNA oligo cleavage fluorescence, 5 h; activation, % at 20 µM; hit rate 0.32% among 350,000; in the data active = activation above about 50%
Bead autofluor = compound fluorescence in toxin protease inhibitor counterscreen; compound autofluorescence counterscreen, microsphere flow cytometry; stronger effect = higher value; fluorescence intensity (no concentration beside the values); hit rate 3.1% among 360,000; AID 624483; in the data active = fluorescence intensity above about 16000; inconclusive = no clear call, values can overlap the other calls
BoNT-F LC inh = BoNT F light chain protease inhibition; Multiplex microsphere protease cleavage assay, flow cytometry; inhibition, % at 10 µM; hit rate 0.22% among 360,000; AID 588497; in the data active = inhibition above about 35%, passing the limit was not always enough; inconclusive = no clear call, values can overlap the other calls; also: plate controls were buffer without enzyme for full effect and enzyme alone for no effect
Anthrax LF prot = inhibitors of Bacillus anthracis lethal factor protease; P15917; multiplex microsphere protease cleavage assay, LF; inhibition, % at 10 µM; hit rate 0.12% among 360,000; AID 588501; also: plate controls were buffer without enzyme for full effect and enzyme alone for no effect
BoNT-A LC inh2 = blocks Botulinum neurotoxin A light chain protease | multiplex microsphere protease substrate cleavage, flow cytometry | inhibition, % at 10 µM | hit rate 0.17% among 360,000 | AID 588499; also: plate controls were buffer without enzyme for full effect and enzyme alone for no effect
An asterisk follows results filed as active; ? = inconclusive; · = no result given; + = active, no number. Hits are enriched below; roughly 3.7% of the tested compounds scored in any of these assays. Rule as the data show it, unless noted: active = inhibition above about 30%; inconclusive = no clear call, values can overlap the other calls; inactive = below that.

SMILES	MazF activator	Bead autofluor	BoNT-F LC inh	Anthrax LF prot	BoNT-A LC inh2
Cc1c(NC(=S)NC(=O)Cc2ccccc2)cccc1C(=O)O	0	21800*	-1	-3	?
O=C(COC(=O)CCN1C(=O)/C(=C\C=C\c2ccccc2)SC1=S)Nc1ccc(Br)cc1	-6	4781	14	27	41*
CC(C)(C)c1ccc(C(=O)CSc2nc3ccccc3c(=O)[nH]2)cc1	51*	10936	3	0	0
CCOC(=O)c1c(C)c(C(=O)NC(C)COC)c(C)n1C (centres undefined)	8	17439*	-5	-3	?
Cc1cc(Oc2ccccc2)nc(SCC(=O)Nc2ccc(Cl)cc2Cl)n1	-2	18063*	-11	-2	?
Cc1cc(C)c(NC(=O)CN(C)CC(=O)N(C)CC(=O)Nc2c(Cl)cccc2Cl)c(C)c1	0	?	3	-3	-4
ONC(=Nc1ccc(Cl)cc1)c1ccccc1	3	22689*	1	-2	1
Fc1ccc(-c2nnc(Cc3nnc(-c4ccc(F)cc4)o3)o2)cc1	12	22771*	3	0	2
O=S(=O)(c1ccc(Br)s1)N1CCN(c2ncccn2)CC1	-12	22792*	3	-4	1
Cn1ccnc1SCC(=O)c1c(N)n(C)c(=O)n(C)c1=O	2	3313	1	-5	0
Cc1sc(NC(=O)CSc2nnc(CCNC(=O)c3cccs3)n2C)nc1-c1ccccc1	-3	5953	-19	-4	-1
Cc1ccc(Cl)cc1N1CCN(C(=O)c2ccccc2SCC(=O)N2CCCC2)CC1	-1	8353	-9	-1	-5
CCCCOCCCNC(=O)c1cccs1	-1	13122	-13	1	-1
CCOC(=O)C1=C(C)NC2=C(C(=O)CCC2)C1c1cccnc1 (centres undefined)	-15	23612*	-6	0	-2
O=C(N/N=C/c1ccncc1)c1cccs1	6	3837	-19	24	-3
CCN1C(=O)NC(=O)/C(=C\c2cn(CC(=O)N3CCCCC3C)c3ccccc23)C1=O (centres undefined)	+	?	-15	-2	-5
Cc1ccc(C(=O)N2CCN(c3ccc(NC(=S)NC(=O)Cc4ccccc4)cc3)CC2)cc1	-4	22933*	-4	-3	1
COc1ccccc1CNC(=O)C1CCN(Cc2nc(-c3cccc(Cl)c3)oc2C)CC1	-4	7001	-4	-6	0
O=C(N/N=C/c1c(O)ccc2ccccc12)c1cccnc1	-82	3903	-8	-6	6
O=C(NC(c1ccccc1)c1cnccn1)C1CCN(CCOc2ccc(Cl)cc2Cl)CC1 (centres undefined)	·	3106	-6	2	0
COc1ccc(N=Cc2c(O)n(-c3cccc(C)n3)c(=O)c3ccccc23)c(OC)c1	278*	3217	?	63*	4
CCOC(=O)C1C(=O)NC(N2CCCCC2)=NC1c1ccccc1 (centres undefined)	-5	22677*	1	-2	-1
CCOC(=O)CSc1nnc2n(C3CCCCC3)c(=O)c3c4c(sc3n12)CCCC4	-5	23468*	-2	-2	0
CCCCNC(=S)Nc1ccc(Oc2ccccc2)cc1	3	4056	-1	-3	-1
Cc1nc(NCc2ccco2)[nH]c(=O)c1CCC(C)C	11	21901*	5	1	3
SMILES	MazF activator	Bead autofluor	BoNT-F LC inh	Anthrax LF prot	BoNT-A LC inh2
O=C1C=C(CCc2ccccc2)CCC1	-7	4088	-5	-6	-1
CCCCNC(=O)CCCn1c(=S)[nH]c2cc3c(cc2c1=O)OCO3	5	20235*	-3	-3	?
O=c1[nH]c(C(Cl)Cl)nc2sc3c(c12)CCN(Cc1ccccc1)C3	14	4543	-15	1	6
Clc1ccc(OCc2nnc(SCc3nnc(-c4ccccc4)o3)o2)c(Cl)c1	-7	17010*	-4	0	-2
Cc1nn(-c2ccccc2)c2sc(C(=O)NNC(=O)COc3ccccc3)cc12	-25	22047*	1	-5	?
CC(=O)c1ccc(NC(=O)CCC(=O)OCC(F)(F)C(F)F)cc1	-1	20248*	-2	1	?
O=C(Oc1ccc2c(c1)O/C(=C\c1ccncc1)C2=O)c1ccccc1	220*	2047	2	-1	2
COc1ccc(CNc2cc(C)nc3ncnn23)c(OC)c1	-5	22962*	-2	-2	-2
Cn1c(CN2CCN(CCO)CC2)c(C#N)c2ccccc21	10	4715	?	1	4
O=C1NC(c2ccco2)Nc2sc3c(c21)CCN(Cc1ccccc1)C3 (centres undefined)	-27	5542	-39	-26	6
O=C(CN1C(=O)NC2(CCOc3ccccc32)C1=O)c1ccc(F)cc1 (centres undefined)	3	5472	14	1	4
Cc1n[nH]c(=S)n1/N=C/c1cccc(OCc2ccccc2)c1	6	2686	-7	-4	-1
C(#Cc1ccc(C#CCN2CCOCC2)cc1)CN1CCOCC1	4	17459*	-3	-2	-2
CCNC(=O)CSc1nnc(-c2cccc(S(=O)(=O)N(CC)CC)c2)n1CCc1ccccc1	-2	20492*	0	-2	0
CCC1(c2ccccc2)NC(=O)N(CC(=O)N2CC(=O)Nc3ccccc32)C1=O (centres undefined)	3	·	·	·	·
Cc1ccc2c(c1)N(CCCC(=O)Nc1cccc(C(F)(F)F)c1)C(=O)CO2	-2	7223	1	-2	1
O=C(c1ccc(Br)s1)N1CCN(C/C=C/c2ccccc2)CC1	0	22315*	-8	-1	-4
O=C(Cn1cncn1)N/N=C/c1cccc2ccccc12	-7	2178	1	-1	0
Cc1c(N2C(=O)CS/C2=N\N=C\c2ccccc2O)c(=O)n(-c2ccccc2)n1C	-3	16255*	-3	-3	?
CCOC(=O)c1cc2c(=O)n3ccccc3nc2n(Cc2ccc(Cl)cc2)c1=N	+	5669	-4	2	1
CCn1c(SCC(=O)N2CCCc3ccccc32)nnc1-c1cccs1	-7	16895*	-5	-2	-2
O=C(NCCc1ccccc1)c1ccc(CS(=O)(=O)Cc2ccccc2F)o1	-3	18882*	5	3	3
CN1CCN(C(=O)/C(=C/c2cccnc2)NC(=O)c2cccc(Br)c2)CC1	9	6143	0	0	-2
CCCC[C@H]1COCCS(=O)(=O)N1Cc1cccc([N+](=O)[O-])c1	5	4021	-3	-3	0
Nc1nc(SCC(=O)NCC2CCCO2)n[nH]1 (centres undefined)	0	3610	-37	-7	-2
COC(=O)COc1ccc(S(=O)(=O)NCCC2=CCCCC2)cc1C	-7	22566*	-9	-1	-7
O=C(CSc1nnc(Cc2cccs2)n1Cc1ccco1)Nc1cc(Cl)cc(Cl)c1	12	5800	-4	-5	0
C=CCNc1nc(-c2sc(NC(=O)C(C)(C)C)nc2C)c(-n2cc(-c3ccccc3)nn2)s1	·	6132	-2	-3	1
CCN(CC)CCn1c(=S)[nH]c2cc3c(cc2c1=O)OCO3	2	23550*	-2	-1	?
